Holding throughout (assay type): functional
The target in assay [1] is Solute carrier family 2, facilitated glucose transporter member 1 (Homo sapiens) (UniProt P11166). As to the kind of experiment: ST_JUDE_LEISH: Cytotoxicity at 2uM final concentration against transgenic Leishmania Mexicana promastigotes LmGLUT1 that are glucose transport deficient and complemented with the human glucose transporter GLUT1. Activity is measured by DNA content using SYBR green in vitro.

Assay [2] concerns the target Hexose transporter 1 (Plasmodium falciparum) (UniProt O97467). As to the kind of experiment: ST_JUDE_LEISH: Cytotoxicity at 2uM final concentration against transgenic Leishmania Mexicana promastigotes LmPfHT that are glucose transport deficient and complemented with the Plasmodium falciparum hexose transporter. Activity is measured by DNA content using SYBR green in vitro.

The target in assay [3] is Glucose transporter (Leishmania mexicana) (UniProt O61059). As to the kind of experiment: ST_JUDE_LEISH: Cytotoxicity at 2uM final concentration against transgenic Leishmania Mexicana promastigotes LmGT2 that are glucose transport deficient and complemented with the L. Mexicana glucose transporter 2. Activity is measured by DNA content using SYBR green in vitro.

Data on 35 compounds can be found in ChEMBL document CHEMBL3433997, “St. Jude Leishmania screening dataset” (2016).

The structures appear in SMILES notation.

Chain of Solute carrier family 2, facilitated glucose transporter member 1 (Homo sapiens) (P11166 whole entry): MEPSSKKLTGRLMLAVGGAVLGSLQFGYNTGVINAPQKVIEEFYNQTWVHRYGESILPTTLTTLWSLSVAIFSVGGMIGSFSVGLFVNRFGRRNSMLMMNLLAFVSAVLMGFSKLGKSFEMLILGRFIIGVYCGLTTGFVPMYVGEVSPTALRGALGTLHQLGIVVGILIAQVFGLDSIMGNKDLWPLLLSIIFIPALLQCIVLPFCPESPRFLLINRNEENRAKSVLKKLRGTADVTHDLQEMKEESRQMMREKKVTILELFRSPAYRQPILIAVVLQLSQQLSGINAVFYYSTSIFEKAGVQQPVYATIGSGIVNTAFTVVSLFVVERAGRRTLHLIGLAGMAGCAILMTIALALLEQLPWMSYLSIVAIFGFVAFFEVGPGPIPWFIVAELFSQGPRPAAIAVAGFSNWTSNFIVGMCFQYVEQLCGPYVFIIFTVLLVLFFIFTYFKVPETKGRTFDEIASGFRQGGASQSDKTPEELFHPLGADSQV

For the compound `O=C(/C=C/c1ccc(Cl)c(Cl)c1)NCCCCN1CCC(c2c[nH]c3ccccc23)CC1`, the results for the inhibition in assay [1], in assay [2] and in assay [3] were -2.39%, 0.39% and -0.01%, respectively.

Consider `CCOc1ccc(N(CC)S(=O)(=O)c2cc(Br)cc3c2N(C(=O)C2CC2)CC3)cc1`, for which the inhibition in assay [1] is 2.96%; in assay [2] it was 2.04%; in assay [3], 1.74%.

As for `OCC1CCN(Cc2ccc(-c3cccc(-c4nc5cc(C(F)(F)F)ccc5[nH]4)c3)cc2)CC1`, the inhibition is -1% in assay [1], 1.12% in assay [2] and 7.35% in assay [3].

As for `Cc1cc(=NN=Cc2ccccc2)c2cc(F)ccc2[nH]1`, the results for the inhibition in assay [1], in assay [2] and in assay [3] were 4.17%, 0.79% and 6.79%, respectively.

On to `CCCCC#Cc1cnc2nc(N)[nH]c(=O)c2n1`, for which the inhibition is 1.66% in assay [1], 1.03% in assay [2] and 0.91% in assay [3].

For `Cc1cccc2nc(-c3cccc(-c4ccc(NC(=O)C5CCCO5)cc4)c3)[nH]c12` (stereo not given), the inhibition in assay [1] is 6.93%; in assay [2], 3.31%; in assay [3] it was 2.04%.

Regarding `OCCCCCCNc1ccnc2[nH]c3ccc(I)cc3c12`, the inhibition in assay [1] was found to be 8.64%; in assay [2], 6.33%; in assay [3] it was 3.14%.

Turning to `COc1ccc(CNC(=O)NC2CCN(c3ccnc(Nc4ccc(OC)cc4)n3)C2)cc1` (stereo not given), the values for the inhibition in assay [1], in assay [2] and in assay [3] were 1.61%, 1.7% and 1.82%, respectively.

As to `CC(C)c1ccc(S(=O)(=O)Nc2cccc(CCN3CCC(N4CCCCC4)CC3)c2)cc1`, the values for the inhibition in assay [1], in assay [2] and in assay [3] were 38%, 4.08% and 1.03%, respectively.

`c1cncc(-c2cccc(CNc3nccc(Nc4ccc(OCCN5CCOCC5)cc4)n3)c2)c1`: the inhibition in assay [1] is 0.48%; in assay [2] it was 1%; in assay [3], 0.07%.

Consider `CC(C)(C)c1ccc(NC(=O)c2cccc(CN3CCCN(Cc4ccsc4)CC3)c2)cc1`, for which the inhibition in assay [1] was determined as 5.17%; in assay [2] it was 1.84%; in assay [3] it was 1.41%.

Consider `O=C(c1ccc(-c2ccc(-c3nc4cc(F)ccc4[nH]3)cc2)cc1)N1CCCCC1CN1CCC(O)C1` (stereo not given), for which the inhibition was 4.53% in assay [1], 4.9% in assay [2] and 1.78% in assay [3].

As for `Cc1noc(C)c1-c1cccc(CNCc2ccc(-c3cccc(-c4nc5cc(C(F)(F)F)ccc5[nH]4)c3)cc2)c1`, the inhibition was -0.48% in assay [1], 1.3% in assay [2] and 1.67% in assay [3].

Turning to `CN1CCN(Cc2cccc(-c3ccc4c(Nc5ccc(Oc6ccccc6)cc5)ccnc4c3)c2)CC1`, the inhibition in assay [1] turned out to be 12.9%; in assay [2], 17%; in assay [3], 18.6%.

On to `c1ccc(CN2CCN(CCCCNc3c4ccccc4nc4ccccc34)CC2)cc1`, for which the figures for the inhibition in assay [1], in assay [2] and in assay [3] were 31.7%, 37.9% and 19.4%, respectively.

Regarding `CN1CCN(Cc2cccc(-c3ccc4c(Nc5ccc(Oc6cccnc6)cc5)ccnc4c3)c2)CC1`, the inhibition in assay [1] came out at 4.73%; in assay [2], 5.64%; in assay [3], 4.34%.

With `CC(Cc1ccc(CNC(=O)c2ccc(CC(C)NCCc3cccc(Cl)c3)cc2)cc1)NCCc1cccc(Cl)c1` (stereo not given), the inhibition in assay [1] was 1.09%; in assay [2], 8.32%; in assay [3], 2.1%.

For the compound `O=C(Cc1ccccc1)NC1(c2ccccc2)CCN(CCc2c[nH]c3ccc(F)cc23)CC1`, the inhibition in assay [1] was -0.99%; in assay [2], 0.25%; in assay [3], -0.69%.

`Cc1nnsc1C(=O)Nc1ccc(-c2cccc(-c3nc4cc(F)ccc4[nH]3)c2)cc1`: the inhibition in assay [1] was 1.36%; in assay [2], 1.3%; in assay [3], -2.69%.

Take `COc1cc(Cc2cnc(N)nc2N)cc(OCCCC(=O)O)c1OC`: the inhibition in assay [1] amounted to 2.98%; in assay [2], 1.62%; in assay [3] it was 1.78%.

For `CN1CCc2cc(NC(=O)c3cc4ccccc4s3)cc(-c3ccccc3)c2CC1`, the inhibition in assay [1] amounted to 97.2%; in assay [2], 101%; in assay [3], 95.9%.

For the compound `CCCc1ccc(NC(=O)c2cccc(CN3CCCN(Cc4cccc(O)c4)CC3)c2)cc1`, the figures for the inhibition in assay [1], in assay [2] and in assay [3] were -0.09%, 2.34% and 0.71%, respectively.

In the case of `Cc1cc2c(NC(=O)NC3CCN(CCc4ccccc4Cl)CC3)cccc2cn1`, the inhibition in assay [1] came out at 2.51%; in assay [2], 1.74%; in assay [3] it was 1.68%.

With `COc1ccc(-c2ccc(NC(=O)c3ccc(C#N)cc3)cc2)cc1CN(C)CCN(C)C`, the results for the inhibition in assay [1], in assay [2] and in assay [3] were 6.36%, 4.84% and 1.19%, respectively.

As for `CCOC(=O)c1ccc(N(CCCN(CCCN(c2ccc(C(=O)OCC)cc2)S(=O)(=O)c2ccc(C)cc2)CCc2ccc(O)cc2)S(=O)(=O)c2ccc(C)cc2)cc1`, the inhibition was 2.89% in assay [1], 2.43% in assay [2] and 1.65% in assay [3].

For the compound `O=C(O)c1cccnc1Sc1ccc(Cl)cc1`, the results for the inhibition in assay [1], in assay [2] and in assay [3] were -0.75%, -0.76% and -0.47%, respectively.

In the case of `Cc1ccc(C)c2sc(N(CCCn3ccnc3)C(=O)C=Cc3cccs3)nc12`, the inhibition in assay [1] is 1.74%; in assay [2], 2.3%; in assay [3], -1.56%.

Take `Cc1nc(N)nc(N)c1-c1ccc(Br)c(Br)c1`: the inhibition in assay [1] was found to be 4.47%; in assay [2], 4.38%; in assay [3], 3.4%.

On to `CCNc1cc(C(=O)N[C@@H](Cc2ccc(Cl)cc2)[C@H](O)CNC2CCCCC2)cc(N2CCCCS2(=O)=O)c1`, for which the inhibition in assay [1] turned out to be 0.89%; in assay [2], 1.36%; in assay [3] it was 1.39%.

In the case of `CCc1ccc(N2C(=O)C3C(Cc4ccc(OC(C)(C)C)cc4)NC4(C(=O)N(Cc5ccccc5)c5ccc(F)cc54)C3C2=O)cc1` (stereo not given), the inhibition in assay [1] was 0.6%; in assay [2], -0.02%; in assay [3] it was -1.06%.

Turning to `Cc1noc(C)c1-c1cccc(CNCc2cccc(-c3ccc(-c4nc5ccccc5[nH]4)cc3)c2)c1`, the inhibition is 0.58% in assay [1], -1.28% in assay [2] and -1.53% in assay [3].

Turning to `N=C(/N=C(/NCCCCCCN/C(=N\C(=N)Nc1ccc(Cl)cc1)N1CCOCC1)N1CCOCC1)Nc1ccc(Cl)cc1`, the inhibition turned out to be 10.5% in assay [1], 9.54% in assay [2] and 9.37% in assay [3].

Take `CCOC(=O)c1ccc(NC(=O)Nc2cccc(-c3ccc(-c4nc5ccccc5[nH]4)cc3)c2)cc1`: the inhibition in assay [1] was determined as 5.47%; in assay [2], 1.48%; in assay [3], 3.89%.

As to `COc1ccc(NC(=O)[C@H](CC(C)C)Nc2cc(C)nc(NCCc3cccs3)n2)cc1`, the inhibition in assay [1] was -2.08%; in assay [2] it was 1.29%; in assay [3], -1.58%.

For the compound `O=C(Nc1ccnc2ccccc12)NC1CCN(Cc2ccccc2)CC1`, the inhibition stood at 3.42% in assay [1], 3.28% in assay [2] and 3.89% in assay [3].
